This is an account of results in PubChem BioAssay (NCATS).

Test [1] can be described thus: Cell Viability - Jurkat (AID 426;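 active = dose-dependent loss of cell ATP signal giving a full or clear fitted curve, ranked by lower potency value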; note: potency is the fitted concentration of half-maximal effect). The settings on record: qHTS. Summed up:
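Cells of the human T-cell leukemia line Jurkat (E6-1) are seeded at 5000 per well, treated with compound across a concentration range for 40 hours at 37 °C, then lysed with CellTiter-Glo; luminescence reports ATP.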
Background: Quantitative high-throughput screening tests each substance at several concentrations.

The nature of test [2]: Cell Viability - Hek293 (AID 427;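 active = compounds whose dose-response curve shows a full or clear partial loss of cell viability, called from curve shape rather than a numeric limit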;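 note: potency is the fitted concentration of half-maximal effect; cells exposed to compound for 40 hours at 37 °C before reading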). The settings on record: qHTS. Put shortly: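 AC50 values derive from Hill-modelled concentration-response of ATP-based luminescence, normalized between DMSO-only and 100 uM tamoxifen controls. Cells were exposed in complete culture medium for 40 hr at 37 °C before detection.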
Test [3] addresses Mitogen-activated protein kinase 10 (Mus musculus) (UniProt Q61831). The test can be described thus: JNK3 AlphaScreen Assay (AID 530; active = well fitted curve in either direction with a large enough effect, not every such curve was filed as active;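 note: kinase came from lysate of stimulated human HepG2 cells; signal reports phosphorylation of biotinylated GST-cJun 1-79 at Ser73 with 10 µM ATP; % is set by controls: 0 for no effect and ±100 for the full control effect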). Summed up: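 qHTS titrations with 15 min compound pre-incubation before adding ATP (10 uM final). Read-out: AlphaScreen of Ser73-phosphorylated biotin-GST-cJun using HepG2 lysate JNK3 activated by IL-1β and TNFα.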
A short description of test [4]: Cell Viability - NIH 3T3 (AID 541).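 Note: plate controls were DMSO alone for no effect and tamoxifen positive control for full effect; nearly all actives have a fitted effect of over 25% in size.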 The settings on record: NIH 3T3 cell viability, qHTS; activity change, negative = cytotoxicity: at 92.2 µM (top of the series). Summed up: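 Cells seeded at 1000/well, rested 5 hr at 37 °C, then dosed and incubated 40 hr at 37 °C. CellTiter-Glo added, 20 min room temperature, luminescence read. AC50 by Hill fit.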
Test [5] is described as follows: Cell Viability - H-4-II-E (AID 543). Note: % is set by controls: 0 for no effect and ±100 for the full control effect; nearly all actives have a fitted effect of over 35% in size. Put shortly:
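Cells seeded at 1500 per well and rested 5 hr; compounds added; 40 hr incubation at 37 °C; CellTiter-Glo added, 20 min at room temperature; luminescence read. Hill-equation fits gave AC50.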

Test [6] can be described thus: Cellular Toxicity (caspase-3) NIH 3T3 (AID 666).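 Note: caspase signal read after 16 h compound exposure; 0% = DMSO basal and 100% = 100 µM tamoxifen stimulation.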 Summed up:
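Cells were plated at 1000 per well and incubated 5 hr at 37°C, then compound was added for 16 hr. Caspase-Glo 3/7 reagent followed for 20 min at room temperature before luminescence was read.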

Test [7] in a line: Cell Viability - LYMP2-004 (AID 966).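 Note: plate controls were DMSO only for no effect and tetraoctylammonium bromide control for full effect; nearly all actives have a fitted effect of over 65% in size.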 Summed up: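 qHTS cytotoxicity: human lymphoblastoid line, 24 hr compound treatment, 37 C, complete medium. Viability read as cellular ATP via luciferase luminescence; tetraoctylammonium bromide served as positive control.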
Test [8] can be described thus: Cell Viability - LYMP2-019 (AID 973).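 Note: 0% = DMSO alone and full effect = 92 µM tetraoctylammonium bromide; nearly all actives have a fitted effect of over 55% in size.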 Summed up: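 Cytotoxicity is scored as a concentration-dependent drop in cellular ATP after cells (2500/well) receive compound for 24 hr at 37 C. Tetraoctylammonium bromide serves as positive control.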
Test [9] can be described thus: Cell Viability - LYMP2-021 (AID 974).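 Note: compound exposure lasts 24 hours at 37 °C; % is set by controls: 0 for no effect and ±100 for the full control effect; nearly all actives have a fitted effect of over 55% in size.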 Put shortly:
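Loss of cellular ATP, measured with a luciferase-based CellTiter-Glo readout, serves as the toxicity signal in human lymphoblastoid cells treated for 24 hours at 37 C. Potency is reported as AC50 from a standard Hill model.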

Test [10] can be described thus: Cell Viability - LYMP2-023 (AID 975).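 Note: cellular ATP measured by luciferase luminescence as viability proxy; plate controls were DMSO only for no effect and 92 µM tetraoctylammonium bromide control for full effect; nearly all actives have a fitted effect of over 55% in size.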 Summed up: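 Steps: seed 2500 human lymphoblastoid cells per well, incubate 5 hr at 37 C, add compound for 24 hr at 37 C, add CellTiter-Glo, hold 30 min at room temperature, read luminescence. AC50 derived by Hill modelling.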
Test [11] can be described thus: Cell Viability - LYMP2-002 (AID 977).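 Note: compound exposure lasted 24 h at 37 °C; plate controls were DMSO only for no effect and 92 µM tetraoctylammonium bromide for full effect.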 Summed up: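 Human lymphoblastoid cells (2500/well) in complete medium were preincubated 5 hr at 37 C, then exposed to compounds for 24 hr at 37 C. Intracellular ATP was read by CellTiter-Glo luminescence; AC50 came from Hill-equation concentration-response fits.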
The nature of test [12]: Cell Viability - LYMP2-007 (AID 979).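 Note: cells exposed to compound for 24 h before reading; 0% = DMSO only and the negative end = 92 µM tetraoctylammonium bromide; nearly all actives have a fitted effect of over 60% in size.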 Summed up: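 Cells are seeded at 2500 per well and rested 5 hr. Compounds are then added over a concentration series for 24 hr at 37 C. CellTiter-Glo is added for 30 min at room temperature before luminescence reading.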
Test [13] can be described thus: Cell Viability - LYMP2-014 (AID 983).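 Note: plate controls were DMSO only for no effect and 92 µM tetraoctylammonium bromide for full effect; nearly all actives have a fitted effect of over 50% in size.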 Put shortly:
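Cells are plated at 2500/well and left 5 hr at 37 C. Compounds are added across a concentration range and incubated 24 hr at 37 C in complete medium. CellTiter-Glo is added, and luminescence is read after 30 min at room temperature.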

The nature of test [14]: Cell Viability - LYMP2-018 (AID 985).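 Note: compound exposure lasted 24 hr at 37 °C; plate controls were DMSO only for no effect and tetraoctylammonium bromide at 92 µM for full effect; nearly all actives have a fitted effect of over 50% in size.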 Put shortly: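 Seed 2500 lymphoblastoid cells per well, incubate 5 hr at 37 C, add compound and incubate 24 hr at 37 C, add CellTiter-Glo, wait 30 min at room temperature, then read luminescence.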
Test [15] is described as follows: Cell Viability - LYMP2-020 (AID 986).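 Note: plate controls were DMSO only for no effect and tetraoctylammonium bromide at 92 µM for full effect; nearly all actives have a fitted effect of over 55% in size.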 Put shortly: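 Seed 2500 cells per well and incubate 5 hr at 37 C. Add compounds at a concentration series and incubate 24 hr at 37 C. Add CellTiter-Glo, wait 30 min at RT, read luminescence, and fit a Hill curve for AC50.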
A short description of test [16]: Cell Viability - LYMP2-022 (AID 987). Put shortly:
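Cells were seeded at 2500 per well, rested 5 hr at 37 C, and treated with titrated compounds for 24 hr at 37 C. Cellular ATP was then quantified by luciferase luminescence, and AC50 values were derived from Hill-modelled concentration-response curves.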

Test [17] is described as follows: Cell Viability - LYMP2-026 (AID 989). Note: % is set by controls: 0 for no effect and ±100 for the full control effect; nearly all actives have a fitted effect of over 50% in size. Put shortly:
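Cells are seeded at 2500 per well and held 5 hr at 37 C. Compounds are added in concentration series for 24 hr, then CellTiter-Glo reagent is applied and luminescence read.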

A short description of test [18]: qHTS assay for small molecule agonists of retinoid X receptor alpha signaling (AID 588544). The settings on record: HEK293T RXRa-UAS-bla, beta-lactamase reporter, 18 h; 530 nm emission.
Test [19] is described as follows: qHTS assay for small molecule antagonists of retinoid X receptor alpha signaling (AID 588546).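 Note: cells stimulated with 9-cis-retinoic acid as agonist; % is set by controls: 0 for no effect and ±100 for the full control effect.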 The following applies: HEK293T RXRa-UAS-bla, beta-lactamase ratio, antagonist mode; measured here: W530 green channel, cytotoxicity proxy. Put shortly: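 Beta-lactamase reporter inhibition, read as CCF4 fluorescence ratio (ex 405, em 460/530 nm) after 2 h at RT. HEK293T UAS-bla cells, 2500/well, were stimulated with 9-cis-RA at 500 or 100 nM final alongside test compound for 18 h at 37 C.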

Test [20] addresses Voltage-gated inwardly rectifying potassium channel KCNH2 (Homo sapiens) (UniProt Q12809). As to the kind of experiment: qHTS Assay for Small Molecule Inhibitors of the Human hERG Channel Activity (AID 588834).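 Note: U2OS cells transduced with hERG by BacMam; top concentration of the series differs between compounds; % is set by controls: 0 for no effect and ±100 for the full control effect; lower thallium flux fluorescence means stronger hERG block; nearly all actives have a fitted effect of over 50% in size.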 Put shortly: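 Cells were infected with hERG-BacMam virus for 4 hrs at room temperature, grown overnight, then seeded at 2000/well. After dye loading and roughly 10 min compound treatment, thallium influx was triggered and fluorescence recorded.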

Several values for one entry are separate records, joined by “and”; a condition that tells them apart may be missing. Equal values may be shown once. Records with an inconclusive call do not appear. Activity calls are given as the source filed them. Unless noted, calls come from the whole dose curve; as a rule, active = well fitted curve in the direction sought with a large enough effect; inconclusive = small, poorly fitted or top-dose-only effect, or another doubt; inactive = no such curve, though single readings can be large; an effect the other way counts as inactive or inconclusive.

Voltage-gated inwardly rectifying potassium channel KCNH2 (Homo sapiens), sequence (Q12809 whole entry, looked up): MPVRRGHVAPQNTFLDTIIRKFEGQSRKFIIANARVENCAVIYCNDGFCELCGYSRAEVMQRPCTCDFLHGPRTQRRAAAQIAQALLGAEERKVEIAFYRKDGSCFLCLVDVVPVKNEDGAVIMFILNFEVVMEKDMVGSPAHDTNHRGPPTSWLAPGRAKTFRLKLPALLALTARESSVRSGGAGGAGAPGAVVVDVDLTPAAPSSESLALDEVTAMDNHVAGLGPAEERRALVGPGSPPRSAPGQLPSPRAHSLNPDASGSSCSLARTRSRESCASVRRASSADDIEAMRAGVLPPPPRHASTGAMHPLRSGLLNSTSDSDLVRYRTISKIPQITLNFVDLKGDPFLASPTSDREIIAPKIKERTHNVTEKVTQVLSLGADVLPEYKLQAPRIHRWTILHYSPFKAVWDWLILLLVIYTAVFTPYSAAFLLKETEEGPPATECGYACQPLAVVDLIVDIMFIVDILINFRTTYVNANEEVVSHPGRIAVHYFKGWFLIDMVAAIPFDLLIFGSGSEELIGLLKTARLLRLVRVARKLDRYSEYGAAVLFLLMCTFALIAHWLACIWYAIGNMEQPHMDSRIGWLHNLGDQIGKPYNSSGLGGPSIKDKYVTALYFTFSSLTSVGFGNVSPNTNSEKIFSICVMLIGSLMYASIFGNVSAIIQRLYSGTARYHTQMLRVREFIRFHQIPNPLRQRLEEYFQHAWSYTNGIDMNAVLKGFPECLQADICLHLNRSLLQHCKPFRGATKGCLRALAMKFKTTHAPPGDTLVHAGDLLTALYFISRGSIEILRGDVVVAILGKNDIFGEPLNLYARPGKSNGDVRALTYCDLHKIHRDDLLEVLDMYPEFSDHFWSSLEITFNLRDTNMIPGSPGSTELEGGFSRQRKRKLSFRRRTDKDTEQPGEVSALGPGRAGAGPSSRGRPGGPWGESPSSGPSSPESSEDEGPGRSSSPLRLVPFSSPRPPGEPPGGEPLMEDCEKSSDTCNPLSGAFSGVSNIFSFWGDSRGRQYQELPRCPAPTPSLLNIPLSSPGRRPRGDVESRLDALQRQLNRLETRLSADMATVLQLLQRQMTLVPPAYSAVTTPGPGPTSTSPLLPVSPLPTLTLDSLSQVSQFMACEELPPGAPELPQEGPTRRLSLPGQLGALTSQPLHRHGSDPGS

Turning to `[O-][Br+2]([O-])O`, the Potency in test [1] and in test [2] was > 92 µM (inactive) each time. Besides, the call in test [3] and in test [6] was inactive. Moreover, the activity change, negative = cytotoxicity in [4] is 0.18% (inactive) and -3.06% (inactive). The Potency entry in [5], in test [7], in test [8], in test [9], in [10] and in test [11] was “inactive” each time. In addition, the Potency entry in test [12], in test [13], in test [14], in test [15], in [16] and in test [17] was “inactive” each time. The Potency entry in test [20] is “inactive”. Besides, the max response in test [18] is 8.99% and 2.4%; in [19], -4.01% and -4.2%.

In the case of `ClCBr`, the Potency in [1] and in test [2] was > 92 µM (inactive) in each case. Further, the outcome in test [3] and in test [6] was inactive. For the same molecule, in [4], the activity change, negative = cytotoxicity was -20.5% (inactive). In addition, the Potency entry in test [5], in test [7], in test [10], in test [11], in test [14] and in test [16] was “inactive” each time. The Potency entry in test [17] and in test [20] was “inactive” throughout. The values for the max response in [18] and in test [19] were -17.3% and -9.96%, respectively.

`C=C(Cl)Cl`: the Potency in test [1] and in test [2] was > 92 µM (inactive) in each case. Moreover, the result in test [3] and in test [6] was inactive. In [4], the activity change, negative = cytotoxicity is 0.633% (inactive). In addition, the Potency entry in [5], in [7], in test [8], in test [9], in test [10] and in test [11] was “inactive” throughout. The Potency result in [12], in test [13], in test [14], in test [15], in test [16] and in [17] was “inactive” each time. In addition, the Potency result in test [20] was “inactive”. Also, the max response was -17.1% in test [18] and -3.44% in [19].

Regarding `CCSC(=O)Cl`, the Potency in test [1] and in test [2] was > 92 µM (inactive) in each case. In addition, the molecule was called inactive in [3] and in test [6]. Also, in [4], the activity change, negative = cytotoxicity is -9.03% (inactive). Moreover, the Potency result in test [5], in [7], in [8], in test [9], in test [10] and in test [11] was “inactive” in each case. Further, the Potency entry in test [12], in [13], in test [14], in [15], in [16] and in [17] was “inactive” in each case. Moreover, the Potency result in [20] is “inactive”. In addition, the max response in test [18] was -20.5%; in test [19], -5.71%.

Consider `OCC(Br)CBr` (centres undefined), for which the Potency in [1] and in test [2] was > 92 µM (inactive) throughout. In addition, the call in test [3] and in test [6] was inactive. Further, the activity change, negative = cytotoxicity in test [4] was -14.7% (inactive). In addition, the Potency entry in [5], in test [7], in test [8], in test [9], in [10] and in [12] was “inactive” each time. For the same molecule, the Potency result in test [13], in [14], in [15], in test [16], in test [17] and in [20] was “inactive” throughout. Moreover, the max response is -16% in test [18] and -6.01% in test [19].

Turning to `Cc1ccc2ccccc2c1`, the Potency in test [1] and in test [2] was > 92 µM (inactive) throughout. In addition, the molecule was classed as inactive in test [3] and in [6]. Moreover, in test [4], the activity change, negative = cytotoxicity was -11.3% (inactive). Moreover, the Potency result in test [5], in test [7], in test [8], in test [9], in test [10] and in test [11] was “inactive” throughout. Besides, the Potency entry in test [12], in test [13], in test [14], in [15], in [16] and in [17] was “inactive” each time. Also, in test [20], the Potency entry is “inactive”. In addition, the max response in [18] is -14.7%; in test [19] it was -12.4%.

For `Clc1nc(Cl)nc(Cl)n1`, the Potency in test [1] and in test [2] was > 92 µM (inactive) each time. Moreover, the molecule was called inactive in [3] and in test [6]. The activity change, negative = cytotoxicity in [4] was -8.17% (inactive). Further, the Potency result in [5], in test [7], in test [8], in test [9], in [10] and in test [11] was “inactive” in each case. The Potency entry in test [12], in test [13], in test [14], in test [15], in test [16] and in [17] was “inactive” each time. In addition, the Potency result in test [20] is “inactive”. For the same molecule, the max response was 5.45% and -4.64% in [18]; -2.29% and -4.83% in test [19].
